Experiment [1] deals with Ferritin light chain (Equus caballus) (UniProt P02791). Briefly: qHTS Validation Assay for Identification of Novel General Anesthetics (AID 2323). Further: series mostly up to about 77 µM. The method, boiled down:
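10 uM horse-spleen apoferritin + 1-AMA (50% saturated, PBS); cpd pin-transferred, 10 min RT. Ex 380/Em 535 nm endpoint. Activity normalized between free 1-AMA and 1-AMA/apoferritin; 4-parameter Hill fit of concentration-response.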

The target in experiment [2] is ATP-dependent DNA helicase Q1 (Homo sapiens) (UniProt P46063). Kind of experiment: qHTS Validation Assay for Inhibitors of RecQ-Like Dna Helicase 1 (RECQ1) (AID 2353). The method, boiled down:
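50 nM RECQ1T1 preincubated 15 min with compound in Tris pH 8.0 buffer with MgCl2, DTT, Tween-20 and 2.5 ug/ml poly(dI-dC); started with 200 nM TAMRA/BHQ-2 forked duplex and 2 mM ATP. Unwinding read as fluorescence (525/598 nm), two reads 2 h apart.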

The nature of experiment [3]: Validation screen for small molecules that induce DNA re-replication in MCF 10A normal breast cells (AID 463097). Further: nearly all actives have a fitted effect of over 60% in size. Further: potency means the concentration at half of the fitted maximal effect. The method in brief:
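250 MCF 10A cells/well; compound pin-transferred; 48 hr, 37 C, 5% CO2; Hoechst 40 min; imaged 405/500-530 nm. Hits = more high-intensity nuclei.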

Experiment [4] deals with Ubiquitin carboxyl-terminal hydrolase 2 (Homo sapiens) (UniProt O75604). Briefly: qHTS Validation Assay for Inhibitors of Ubiquitin-specific Protease USP2a Using CHOP2 as the Reporter (AID 463106). The method, boiled down:
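10nM USP2 core + cpd, 30min RT; add 25nM Ub-CHOP2/25nM substrate; 60min RT; FI 485/531nm. Buffer Tris pH 8.0, CaCl2, BME, CHAPS. Norm. to NEM = 100% inhibition; time-zero read flags fluorescent artifacts.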
In general terms: Quantitative high-throughput screening tests each substance at several concentrations.

Experiment [5] concerns the target Tumor susceptibility gene 101 protein (Homo sapiens) (UniProt Q99816). Briefly: qHTS Validation Assay for Iinhibitors of HIV-1 Budding by Blocking the Interaction of PTAP/TSG101 (AID 485342; calls by dose curve). The method in brief: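 FP read-out: FITC-PTAP peptide, 50 nM final, binding Tsg101 binding domain, 10 uM final; 20 min r.t.; 10 mM HEPES pH 7.5, 0.15 M NaCl, 0.01% Tween 20, 3 mM EDTA, 0.1 mM TCEP.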

Experiment [6] has as its target ATP-dependent 6-phosphofructokinase (Trypanosoma brucei brucei) (UniProt O15648). Briefly: qHTS Validation Assay to Find Inhibitors of T. brucei phosphofructokinase (AID 485368). The following applies: outcome: dose series up to 57.5 µM. The method, boiled down:
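Activity was normalized between 1x (1.25 nM) PFK wells as no inhibition and enzyme-free wells as full inhibition, from luminescence after ADP-Glo detection of ADP made from 0.5 mM F6P and 0.1 mM ATP over 45 min.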

The nature of experiment [7]: Quantitative high throughput screen for delayed death inhibitors of the malarial parasite plastid, 96 hour incubation (AID 488745). Further: nearly all actives have a fitted effect of over 70% in size. Further: potency means the concentration at half of the fitted maximal effect. The method in brief: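 P. falciparum carrying an integrated firefly luciferase reporter, grown in erythrocytes (2% hematocrit, 0.1% parasitemia final) in RPMI 1640/0.5% Albumax, was exposed to compound for 96 h (two generations) at 37 C, 5% CO2. Luminescence decrease indicated growth inhibition.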

In experiment [8] the target is Thioredoxin reductase 1, cytoplasmic (Rattus norvegicus) (UniProt O89049). Briefly: qHTS Assay for Substrates of Mammalian Selenoprotein Thioredoxin Reductase 1 (TrxR1) (AID 488772).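 Further: NADPH fluorescence in the first read after selenite addition and not the 8 min delta; series mostly up to about 57 µM; a drop in NADPH fluorescence below the no-compound background marks a TrxR1 substrate.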 The method in brief: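 Quantitative HTS in Tris-HCl buffer at pH 7.5 with EDTA and Tween-20, using rat TrxR1, 400 uM NADPH and 400 uM selenite (final). A fall in initial NADPH fluorescence relative to background marked substrate behaviour.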

Experiment [9] has the same target. Kind of experiment: qHTS Assay for Inhibitors of Mammalian Selenoprotein Thioredoxin Reductase 1 (TrxR1) (AID 488773).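 Further: drop in NADPH fluorescence over an 8 min run after selenite addition; series mostly up to about 57 µM; nearly all actives have a fitted effect of over 40% in size.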 Particulars: Potency: inhibition. The method, boiled down: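 Steps: enzyme (90 nM) plus NADPH (400 uM final), 5 min at ~22 deg C; compound added, 15 min; selenite (400 uM final) added; fluorescence followed for 8 min. Concentration-response curves derived from the normalized delta values.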

In experiment [10] the target is Flap endonuclease 1 (Homo sapiens) (UniProt P39748). Briefly: qHTS Validation Assay for the Inhibitors of Human Flap endonuclease 1 (FEN1) (AID 488816). The method in brief: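 Readings taken at 0 and 15 min after starting the reaction with 50 nM (final) substrate supplied the signal. Compounds had first sat with 10 nM FEN1 reagent for 15 min at room temperature. Values come from Hill-equation concentration-response fits.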
Chain of Flap endonuclease 1 (Homo sapiens) (P39748 whole entry, looked up): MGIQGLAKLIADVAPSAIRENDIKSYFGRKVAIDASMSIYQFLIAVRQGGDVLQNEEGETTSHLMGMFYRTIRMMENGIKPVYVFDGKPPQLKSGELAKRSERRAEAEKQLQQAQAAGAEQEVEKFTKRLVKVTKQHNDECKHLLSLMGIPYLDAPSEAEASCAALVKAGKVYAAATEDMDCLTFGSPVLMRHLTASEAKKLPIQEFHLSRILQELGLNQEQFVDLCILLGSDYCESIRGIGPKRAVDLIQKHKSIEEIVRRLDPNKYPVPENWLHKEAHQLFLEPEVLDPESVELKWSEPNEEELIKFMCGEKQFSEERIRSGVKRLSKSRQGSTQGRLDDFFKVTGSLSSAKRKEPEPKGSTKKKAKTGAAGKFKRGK

Experiment [11] addresses M-phase phosphoprotein 8 (Homo sapiens) (UniProt Q99549). Kind of experiment: qHTS Validation Assay for Inhibitors for MPP8 Chromodomain Interactions with Methylated Histone Tails (AID 488949). Further: nearly all actives have a fitted effect of over 55% in size. Further: potency means the concentration at half of the fitted maximal effect. The method in brief: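 AlphaScreen read-out: streptavidin donor and nickel chelate acceptor beads (final 10 ug/mL), 30 min in the dark at RT. Complex of 50 nM MPP8 and 50 nM b-H3(1-18)K9me3 peptide had been exposed to compounds for 30 min beforehand.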

Experiment [12] deals with Chromobox protein homolog 1 (Homo sapiens) (UniProt P83916). Kind of experiment: qHTS Validation Assay for Inhibitors of HP1-beta Chromodomain Interactions with Methylated Histone Tails (AID 488953). Further: nearly all actives have a fitted effect of over 50% in size. Further: potency means the concentration at half of the fitted maximal effect. The method, boiled down:
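HP1-beta (50 nM) was preincubated 30 min at room temperature with biotinylated H3(1-18)K9me3 peptide (50 nM) in PBS pH 7.4, 0.01% Tween-20, then with compounds 30 min. AlphaScreen signal was read after streptavidin donor/nickel chelate acceptor beads (10 ug/mL final).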

The nature of experiment [13]: Cytometric Cell-Based qHTS for Inhibitors of the mTORC1 Signaling Pathway in MEF (Tsc2-/-, p53-/-) Cells (AID 2660).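 Further: Tsc2 and p53 null MEFs carrying empty vector with compound for 24 h; percent of cells above a phospho-rpS6 to PI ratio cutoff in each well; series mostly up to about 38 µM.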 The method in brief:
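Percent of cells positive for normalized phospho-S6 staining is reported, with the cutoff set from rapamycin (7.5 nM) versus DMSO wells. Tsc2-/-, p53-/- MEFs received compound for 24 hrs.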

Experiment [14] in a line: High Content Imaging Cell-Based qHTS for Inhibitors of the mTORC1 Signaling Pathway in MEF (Tsc2-/-, p53-/-) Cells (AID 2666).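 Further: percent of cells scored positive for phospho-rpS6 Ser235/236 immunostaining by imaging.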 The method, boiled down:
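Cells were plated, dosed with compound after 24 hrs, and incubated another 24 hrs at 37 degree Celsius. Fixed cells were immunostained for phospho-rpS6 Ser235/236 and counterstained, and the normalized signal was scored as % active cells against rapamycin and DMSO controls.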

Experiment [15] is described as follows: High Content Imaging Cell-Based qHTS for Inhibitors of the mTORC1 Signaling Pathway in MEF Cells (AID 2667).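 Further: Tsc2-/- p53-/- MEFs stably re-expressing wild-type Tsc2 exposed 24 h; series mostly up to about 38 µM.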 The method in brief: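 Immunofluorescence for rpS6 phosphorylation in MEFs of Tsc2-/-, p53-/- background rescued with WT Tsc2. Compound exposure lasted 24 hrs. Inhibition was scored against rapamycin-treated control wells.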
A short description of experiment [16]: Cytometry Cell-Based qHTS for Inhibitors of the mTORC1 Signaling Pathway in MEF cells (AID 2668).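 Further: Tsc2-/- p53-/- mouse embryonic fibroblasts stably re-expressing wild-type Tsc2; percent cells positive for phospho-rpS6 Ser235/236 relative to propidium iodide stain; series mostly up to about 38 µM.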 The method, boiled down: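 Read-out: phospho-rpS6 Ser235/236 immunofluorescence normalized to propidium iodide intensity, scored as % active cells against a rapamycin (7.5 nM) threshold. Cells: Tsc2-/-, p53-/- MEFs stably expressing WT Tsc2, compound-treated 24 hrs at 37 degree Celsius.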

For experiment [17], the target named is DNA polymerase III PolC-type (Bacillus subtilis (strain 168)) (UniProt P13267). Briefly: qHTS Validation Assay for the Inhibitors of DNA Replication in Gram-Positive Bacteria (AID 485295).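 Further: reconstituted holoenzyme with PolC plus beta clamp SSB and primase; PicoGreen fluorescence of double-stranded DNA made on primed circular M13 template; series mostly up to about 57 µM.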 The method in brief: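 PicoGreen fluorescence (ex 480–485/em 535–540 nm) reports dsDNA synthesized on ssM13Gori template with dNTPs/NTPs. Enzyme: holoenzyme rebuilt from purified PolC, beta subunit, SSB and primase. Compound preincubated before substrate addition; RT throughout.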
Chain of DNA polymerase III PolC-type (Bacillus subtilis (strain 168)) (P13267 whole entry, looked up): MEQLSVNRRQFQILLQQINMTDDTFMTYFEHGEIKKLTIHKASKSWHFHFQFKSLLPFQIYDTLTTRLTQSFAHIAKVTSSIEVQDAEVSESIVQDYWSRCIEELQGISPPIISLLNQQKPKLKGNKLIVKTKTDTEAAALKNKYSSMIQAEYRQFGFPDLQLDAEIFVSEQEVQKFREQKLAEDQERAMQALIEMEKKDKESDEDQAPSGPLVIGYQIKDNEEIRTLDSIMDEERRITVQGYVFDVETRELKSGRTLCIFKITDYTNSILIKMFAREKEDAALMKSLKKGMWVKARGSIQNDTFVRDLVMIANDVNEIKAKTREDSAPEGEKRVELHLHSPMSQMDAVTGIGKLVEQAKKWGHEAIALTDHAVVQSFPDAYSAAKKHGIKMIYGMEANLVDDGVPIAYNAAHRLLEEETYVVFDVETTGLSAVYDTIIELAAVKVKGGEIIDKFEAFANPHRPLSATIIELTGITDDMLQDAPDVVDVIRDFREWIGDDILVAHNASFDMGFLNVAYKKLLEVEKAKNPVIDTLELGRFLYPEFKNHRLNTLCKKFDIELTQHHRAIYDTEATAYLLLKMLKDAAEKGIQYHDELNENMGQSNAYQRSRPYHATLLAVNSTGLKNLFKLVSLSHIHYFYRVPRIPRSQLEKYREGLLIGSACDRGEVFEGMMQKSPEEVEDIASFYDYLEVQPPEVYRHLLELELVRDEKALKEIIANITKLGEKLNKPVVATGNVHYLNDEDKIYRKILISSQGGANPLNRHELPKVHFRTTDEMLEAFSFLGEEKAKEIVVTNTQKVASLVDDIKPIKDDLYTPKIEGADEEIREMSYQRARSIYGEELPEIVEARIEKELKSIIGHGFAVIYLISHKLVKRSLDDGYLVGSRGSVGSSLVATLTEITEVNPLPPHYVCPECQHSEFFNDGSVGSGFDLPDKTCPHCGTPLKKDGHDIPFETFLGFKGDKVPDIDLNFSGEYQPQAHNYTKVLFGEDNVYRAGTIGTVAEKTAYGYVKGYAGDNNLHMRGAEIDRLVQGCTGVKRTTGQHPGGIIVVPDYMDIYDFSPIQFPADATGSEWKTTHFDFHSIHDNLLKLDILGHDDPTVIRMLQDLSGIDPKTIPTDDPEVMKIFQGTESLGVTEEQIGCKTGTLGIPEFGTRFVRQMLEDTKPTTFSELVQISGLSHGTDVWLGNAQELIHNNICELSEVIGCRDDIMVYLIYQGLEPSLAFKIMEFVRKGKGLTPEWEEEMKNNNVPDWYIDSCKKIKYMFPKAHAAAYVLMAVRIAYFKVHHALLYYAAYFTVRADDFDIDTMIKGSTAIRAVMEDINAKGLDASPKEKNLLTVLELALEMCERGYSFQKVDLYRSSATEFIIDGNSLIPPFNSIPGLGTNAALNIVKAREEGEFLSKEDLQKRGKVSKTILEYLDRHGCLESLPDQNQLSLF

Experiment [18] has as its target Beta-2 adrenergic receptor (Homo sapiens) (UniProt P07550). Briefly: qHTS validation assay of beta-arrestin-biased ligands of beta2-adrenergic receptor (AID 485366). The method in brief:
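Luminescence from a tTA-responsive luciferase, induced when recombinant beta-arrestin is recruited to recombinant beta2-AR, served as the agonism signal. Cells were exposed to compound for 18 hr at 37 degrees C; titrations spanned up to 46 microM.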

In experiment [19] the target is RecQ-like DNA helicase BLM (Homo sapiens) (UniProt P54132). Briefly: qHTS Validation Assay for Inhibitors of Bloom's syndrome helicase (BLM) (AID 2364). The method, boiled down: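 Forked 20-bp duplex substrate (200 nM, TAMRA/BHQ-2) plus 2 mM ATP added after 15 min compound preincubation with 50 nM enzyme, pH 8.0, poly(dI-dC) 2.5 ug/ml. Strand separation followed by fluorescence (525/598 nm) over 2 h, normalized to enzyme-free and DMSO controls.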

The structures appear in SMILES notation. Inconclusive results are not listed. Active and inactive are the calls of the source. Unless noted, the call rests on the fitted dose curve; in most records, active means well fitted curve in the direction sought with a large enough effect; inconclusive means small, poorly fitted or top-dose-only effect, or another doubt; inactive means no such curve, though single readings can be large; an effect the other way counts as inactive or inconclusive.

Chain of Beta-2 adrenergic receptor (Homo sapiens) (P07550 whole entry, looked up): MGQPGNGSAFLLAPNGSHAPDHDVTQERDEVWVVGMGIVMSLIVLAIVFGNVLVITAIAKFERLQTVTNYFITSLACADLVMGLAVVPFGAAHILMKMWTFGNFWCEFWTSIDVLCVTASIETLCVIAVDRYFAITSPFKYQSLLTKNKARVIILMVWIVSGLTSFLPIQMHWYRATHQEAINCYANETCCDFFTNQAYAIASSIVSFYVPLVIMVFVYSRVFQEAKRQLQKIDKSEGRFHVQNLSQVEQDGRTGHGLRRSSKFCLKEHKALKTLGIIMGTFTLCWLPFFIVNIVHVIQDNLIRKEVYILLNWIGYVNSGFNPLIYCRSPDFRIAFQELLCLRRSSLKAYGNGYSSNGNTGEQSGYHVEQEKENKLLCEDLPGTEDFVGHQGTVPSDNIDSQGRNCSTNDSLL
Chain of ATP-dependent DNA helicase Q1 (Homo sapiens) (P46063 whole entry, looked up): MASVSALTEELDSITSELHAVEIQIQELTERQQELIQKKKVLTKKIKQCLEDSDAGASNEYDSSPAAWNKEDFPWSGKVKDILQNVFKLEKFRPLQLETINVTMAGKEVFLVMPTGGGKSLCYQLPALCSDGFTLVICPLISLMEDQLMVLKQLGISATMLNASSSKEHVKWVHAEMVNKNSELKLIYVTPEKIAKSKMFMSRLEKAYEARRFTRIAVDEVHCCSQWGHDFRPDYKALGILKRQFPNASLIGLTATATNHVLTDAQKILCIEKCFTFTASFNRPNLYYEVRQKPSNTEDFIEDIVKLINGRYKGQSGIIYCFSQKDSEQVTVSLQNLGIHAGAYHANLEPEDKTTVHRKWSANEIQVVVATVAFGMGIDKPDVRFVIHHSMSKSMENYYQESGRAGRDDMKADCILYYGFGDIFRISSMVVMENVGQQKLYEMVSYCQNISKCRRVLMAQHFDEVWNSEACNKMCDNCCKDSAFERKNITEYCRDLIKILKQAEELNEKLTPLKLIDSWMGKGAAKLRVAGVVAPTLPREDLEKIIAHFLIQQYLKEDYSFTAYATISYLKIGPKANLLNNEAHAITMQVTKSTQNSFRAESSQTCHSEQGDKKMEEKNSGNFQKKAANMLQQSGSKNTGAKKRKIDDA
Chain of Ubiquitin carboxyl-terminal hydrolase 2 (Homo sapiens) (O75604 whole entry, looked up): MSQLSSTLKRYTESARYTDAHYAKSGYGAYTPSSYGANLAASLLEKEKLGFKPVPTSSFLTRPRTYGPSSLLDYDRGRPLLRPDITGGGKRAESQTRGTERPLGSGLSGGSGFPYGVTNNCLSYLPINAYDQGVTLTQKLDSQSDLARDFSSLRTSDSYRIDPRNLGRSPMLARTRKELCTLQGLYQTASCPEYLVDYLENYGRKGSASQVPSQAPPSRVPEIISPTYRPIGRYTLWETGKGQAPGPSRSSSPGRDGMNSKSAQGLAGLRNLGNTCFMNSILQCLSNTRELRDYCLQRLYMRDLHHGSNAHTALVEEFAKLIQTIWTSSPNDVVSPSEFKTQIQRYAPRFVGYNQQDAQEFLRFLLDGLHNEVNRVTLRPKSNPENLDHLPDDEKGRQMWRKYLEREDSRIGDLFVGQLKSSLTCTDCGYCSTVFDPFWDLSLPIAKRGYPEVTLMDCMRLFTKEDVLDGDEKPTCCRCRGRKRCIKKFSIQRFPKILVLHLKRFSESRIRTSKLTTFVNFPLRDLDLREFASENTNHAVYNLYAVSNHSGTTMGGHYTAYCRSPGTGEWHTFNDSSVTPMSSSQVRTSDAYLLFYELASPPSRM
Chain of ATP-dependent 6-phosphofructokinase (Trypanosoma brucei brucei) (O15648 whole entry, looked up): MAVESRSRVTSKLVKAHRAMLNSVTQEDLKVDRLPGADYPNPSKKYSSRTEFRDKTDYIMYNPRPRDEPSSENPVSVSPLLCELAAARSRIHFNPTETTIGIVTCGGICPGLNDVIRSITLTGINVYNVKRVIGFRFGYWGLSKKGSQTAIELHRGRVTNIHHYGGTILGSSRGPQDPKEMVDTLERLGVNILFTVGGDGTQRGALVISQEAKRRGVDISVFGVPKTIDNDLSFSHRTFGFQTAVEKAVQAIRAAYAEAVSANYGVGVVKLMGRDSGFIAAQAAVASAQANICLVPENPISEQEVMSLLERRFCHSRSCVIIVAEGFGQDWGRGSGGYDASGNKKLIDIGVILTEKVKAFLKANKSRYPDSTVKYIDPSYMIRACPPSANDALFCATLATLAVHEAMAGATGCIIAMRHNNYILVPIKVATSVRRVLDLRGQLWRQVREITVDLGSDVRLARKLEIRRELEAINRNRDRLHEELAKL
Chain of Ferritin light chain (Equus caballus) (P02791 2-175 limits assumed): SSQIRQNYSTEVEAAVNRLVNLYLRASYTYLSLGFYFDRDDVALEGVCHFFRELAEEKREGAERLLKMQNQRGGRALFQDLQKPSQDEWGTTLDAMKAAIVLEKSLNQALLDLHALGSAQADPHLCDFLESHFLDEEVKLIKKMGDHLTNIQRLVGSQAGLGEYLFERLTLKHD
Chain of Tumor susceptibility gene 101 protein (Homo sapiens) (Q99816 whole entry, looked up, the tested form may be a part): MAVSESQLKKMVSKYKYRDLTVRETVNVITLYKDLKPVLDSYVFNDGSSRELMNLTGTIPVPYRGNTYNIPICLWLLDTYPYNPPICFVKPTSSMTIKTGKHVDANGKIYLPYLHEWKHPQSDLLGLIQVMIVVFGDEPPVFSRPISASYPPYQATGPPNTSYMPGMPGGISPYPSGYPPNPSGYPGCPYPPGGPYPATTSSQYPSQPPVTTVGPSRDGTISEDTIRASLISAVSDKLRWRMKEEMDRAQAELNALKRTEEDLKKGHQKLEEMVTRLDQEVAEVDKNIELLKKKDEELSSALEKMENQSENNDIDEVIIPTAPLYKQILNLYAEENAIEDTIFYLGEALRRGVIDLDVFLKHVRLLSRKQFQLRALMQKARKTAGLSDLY
Chain of Chromobox protein homolog 1 (Homo sapiens) (P83916 whole entry, looked up): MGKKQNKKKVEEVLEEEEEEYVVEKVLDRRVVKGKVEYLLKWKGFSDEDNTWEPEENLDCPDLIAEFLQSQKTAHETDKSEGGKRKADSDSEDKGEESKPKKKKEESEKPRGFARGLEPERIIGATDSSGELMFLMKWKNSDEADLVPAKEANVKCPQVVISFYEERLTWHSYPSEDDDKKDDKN

In the case of `CC/C(=C(\c1ccccc1)c1ccc(OCCN(C)C)cc1)c1ccccc1`, the call in experiment [1], in experiment [2], in [4], in [5], in experiment [6] and in experiment [10] was inactive. Further, the Potency in experiment [3] is 17.8 µM (active); in experiment [7], 13.1 µM (active); in [11], 17.8 µM (active); in [12], 35.5 µM (active). In addition, the Potency entry in experiment [8] and in experiment [9] was “inactive” throughout.
As for `COc1ccc(Cc2nccc3cc(OC)c(OC)cc23)cc1OC`, the call in experiment [13], in experiment [15], in experiment [4], in experiment [17], in experiment [5] and in [18] was inactive. For the same compound, the result in [6] was inactive. In addition, the Potency result in experiment [14], in experiment [16] and in experiment [8] was “inactive” throughout.
Consider `CCN1CCC[C@H]1CNC(=O)c1cc(S(N)(=O)=O)ccc1OC`, for which the call in [1], in experiment [2], in experiment [13], in [15], in experiment [4] and in experiment [17] was inactive. For the same compound, the compound was called inactive in experiment [5], in [18] and in experiment [10]. Moreover, the Potency entry in experiment [14], in [16], in experiment [3], in experiment [7], in [8] and in [9] was “inactive” in each case. For the same compound, the Potency entry in experiment [11] and in [12] was “inactive” in each case.
In the case of `CC(=O)CCCCn1c(=O)c2c(ncn2C)n(C)c1=O`, the compound was classed as inactive in experiment [1], in [2], in experiment [13], in [15], in experiment [4] and in experiment [17]. The call in [5], in experiment [18] and in [6] was inactive. The Potency result in experiment [19], in [14], in experiment [16], in experiment [3], in experiment [7] and in experiment [8] was “inactive” each time. The Potency entry in experiment [9], in experiment [11] and in [12] was “inactive” throughout.
With `CCN(CC)CCNC(=O)c1ccc(N)cc1`, the outcome in experiment [1], in experiment [2], in experiment [13], in experiment [15], in [17] and in experiment [5] was inactive. Further, the result in experiment [18] and in experiment [6] was inactive. The Potency result in experiment [14], in experiment [16], in experiment [3], in experiment [7], in [8] and in experiment [9] was “inactive” throughout. Further, the Potency result in experiment [11] and in experiment [12] was “inactive” in each case.
In the case of `CCCCCN(C)CCC(O)(P(=O)(O)O)P(=O)(O)O`, the result in experiment [13], in experiment [15], in experiment [4], in experiment [17], in experiment [5] and in experiment [18] was inactive. In addition, the result in experiment [6] and in experiment [10] was inactive. In addition, the Potency entry in experiment [14], in experiment [16], in experiment [8], in experiment [9], in experiment [11] and in experiment [12] was “inactive” throughout.
Take `NC(N)=Nc1nc(CSCC/C(N)=N/S(N)(=O)=O)cs1`: the compound was classed as inactive in experiment [1], in experiment [2], in experiment [13], in experiment [15], in [4] and in experiment [17]. Further, the compound was classed as inactive in experiment [5], in experiment [18] and in experiment [10]. Further, the Potency result in experiment [14], in [16], in experiment [3], in experiment [7], in experiment [8] and in experiment [9] was “inactive” each time. In addition, the Potency result in experiment [11] and in experiment [12] was “inactive” each time.
For the compound `CCn1cc(C(=O)O)c(=O)c2ccc(C)nc21`, the result in experiment [13], in experiment [15], in experiment [4], in experiment [17], in [5] and in experiment [18] was inactive. The compound was called inactive in [6]. Also, the Potency result in experiment [14], in [16], in experiment [8], in experiment [9] and in [12] was “inactive” each time.

(Values after PubChem BioAssay (NCATS).)
